Assay outcomes deposited in PubChem by National Center for Advancing Translational Sciences (NCATS).
The list is not random: actives were taken first. Their share in the collection is about 2.3%.
Mito fusion yeast – qHTS Assay for Small Molecule Inhibitors of Mitochondrial Division or Activators of Mitochondrial Fusion; 320,000 compounds, 0.23% hits; S. cerevisiae fusion-defective mutant growth rescue, CellTiterGlo 48 h; Potency, µM (highest dose often 46.1 µM), for inactives: top-dose growth rescue (activation), most hits filed as activators; AID 485298, 2010; also: potency is read from the fitted curve at half-maximal effect; % of control where 0% means no effect; nearly all actives have a fitted effect of over 45% in size
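Luminescent cell viability in 1536-well qHTS format served as the measure of rescued growth in ts fusion-mutant S. cerevisiae cultured on non-fermentable YPEG for 48 hours at 37C.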
Nrf2 ARE act – qHTS of Nrf2 Activators; AREc32 ARE-luciferase reporter (MCF7-derived line), luminescence, 24 h; Potency, µM (series often up to 46.1 µM), for inactives: at the highest dose activation, usual class: activators; AID 624171, 2012; 410,000 compounds, 0.31% hits; also: potency is read from the fitted curve at half-maximal effect; % of control where 0% means no effect; nearly all actives have a fitted effect of over 65% in size
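AREc32 cells carrying an ARE-driven firefly luciferase reporter were seeded at 1000 cells/well in OPTI-MEM with 5% FBS, then exposed to compound for 24 hr at 37 deg C. Luminescence was read with Steady-Glo after 30 min at RT.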
miR-21 act – qHTS Assay for Modulators of miRNAs and/orActivators of miR-21 | HeLa miR-21 FLuc reporter, luciferase, 48 h | Potency, µM (titrated, usually from 38.3 µM), without a hit: at the top dose activity change, positive = activation, usual class: activators | 340,000 tested, under 10 active | AID 2288, 2010;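 also: % of control where 0% means no effect; miR-21 action dims this reporter so a rising signal means less miR-21 action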
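Compounds were titrated across several concentrations (up to approximately 40 uM) and incubated 48 hours with HeLa miR-21-FLuc reporter cells (miR-21 target sequence downstream of FLuc, endogenous miR-21). Readout was firefly luciferase luminescence after lytic detection reagent.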
Nrf2 block – Nrf2 qHTS screen for inhibitors | A549 ARE-Fluc reporter, luciferase luminescence, 18-24 h | Potency, µM (highest dose often 46 µM), for the others: top-dose activity change, negative = inhibition, hits mostly inhibitors | 360,000 compounds, 2.1% hits; also: potency is read from the fitted curve at half-maximal effect; % is scaled to controls: 0 for no effect and ±100 for the full control effect; nearly all actives have a fitted effect of over 60% in size
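Quantitative HTS in A549 cells stably bearing an antioxidant response element-firefly luciferase construct. Inhibition of Nrf2-driven transcription was scored by luminescence after 18-24 h of compound exposure at 37 °C.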
A549 viability – Nrf2 qHTS screen for inhibitors: counterscreen for cytotoxicity. AID 504648, 2011. A549 ARE-Fluc cells, CellTiter-Fluor viability, 18-24 h. 390,000 compounds, 0.16% hits. Potency, µM (doses to about 46 µM), for the others: at the highest dose activity change, negative = cytotoxicity, usual class: inhibitors; also: potency is read from the fitted curve at half-maximal effect; % is scaled to controls: 0 for no effect and ±100 for the full control effect
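A549 ARE-Fluc cells in 5% FBS OPTI-MEM, 5000 cells/well, rested 2 h then exposed to compounds in concentration-response for 18-24 h at 37 °C. Viability by CellTiter-Fluor fluorescence (Ex 405/Em 525) after 30 min; luciferase luminescence (BugLite, 15 min, RT) read afterwards.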
* hit, by the source's call; ? = inconclusive; . = no result given. Calls follow the shape of the dose curve; as a rule, active = well fitted curve in the direction sought with a large enough effect; inconclusive = small, poorly fitted or top-dose-only effect, or another doubt; inactive = no such curve, though single readings can be large; an effect the other way counts as inactive or inconclusive.

SMILES	Mito fusion yeast	Nrf2 ARE act	miR-21 act	Nrf2 block	A549 viability
Nc1c(Cl)cc(C2=NCCn3nc4cc(C(F)(F)F)ccc4c32)cc1Cl	12.6µM*	-3.8%	.	?	5.8%
CCCCNC(=O)CNC(=S)N(Cc1ccccc1)Cc1cccs1	18.4%	1.9%	4.3%	23.1µM*	-15.9%
Cc1ccc(CNc2ncnc3ccc(-c4ccc5c(c4)OCO5)cc23)o1	.	.	.	0.3%	-4.4%
O=C(c1ccc2c(=O)n(Cc3ccco3)c(=S)[nH]c2c1)N1CCN(Cc2ccc3c(c2)OCO3)CC1	.	.	.	16.4µM*	?
COC(=O)c1ccc(-c2ccc(C3C4C=CCC(C)C4C(=O)N3Cc3ccccc3)c(F)c2)cc1 (stereo unspecified)	.	.	.	10.3µM*	-13.0%
CC(C)(C)c1ccc(C(=O)Nc2ccc(-c3nc4cc(Cl)ccc4o3)cc2)cc1	.	0.1%	-0.1%	4.8%	4.2%
COC(CNC(=O)CNC(=S)N(Cc1ccccc1)Cc1cccs1)OC	-1.6%	2.2%	2.8%	8.2%	2.4%
COc1ccc(-c2nc3cccc(OC)c3c(=O)n2Cc2ccccc2)cc1COc1ccc(NC(C)=O)cc1	.	.	.	-15.1%	-13.4%
CCc1c(C(=O)NCCc2ccc(N3CCCCC3)cc2)[nH]c2ccc(Cl)cc12	-21.5%	.	.	.	.
O=S(=O)(c1ccc2c(c1)OCCO2)N1CCN(S(=O)(=O)c2ccc(Cl)cc2F)CC1	.	.	.	3.6%	-1.1%
CNc1nc(-c2ccccn2)nnc1-c1ccccc1	0.6%	2.6%	4.8%	11.2µM*	?
NNC(=O)COc1ccccc1[N+](=O)[O-]	0.2%	0.4%	-28.6%	11.9%	1.9%
Cc1ccc2c(c1)CC(C)N2S(=O)(=O)c1nnc(NC(=O)c2ccccc2F)s1 (stereo unspecified)	.	0.0%	-27.7%	?	-1.1%
COc1cc(CNCCc2ccc(S(N)(=O)=O)cc2)ccc1OCc1ccc(Cl)cc1	0.6%	8.1%	25.9%	23.1µM*	?
COc1ccc(Cc2c(-c3ccco3)nc3ccc(Br)cn23)c(C)c1	.	8.91µM*	.	.	.
CCOC(=O)C(=CNc1ccc2c(c1)nnn2-c1ccc(Cl)cc1)C(=O)OCC	5.4%	4.1%	-6.5%	29.1µM*	?
Cc1cccc(C)c1-n1nnnc1C1c2ccccc2C(=O)N1CCc1ccccc1F (stereo unspecified)	.	12.6µM*	.	.	.
COc1cc(-c2nc(C(=O)NC3CCCCC3)cc3c2[nH]c2ccccc23)cc(OC)c1OC	3.1%	5.7%	18.0%	9.2µM*	-7.5%
COc1ccc(-c2ccc3ncnc(NCC4CCCO4)c3c2)cc1OC (stereo unspecified)	.	.	.	?	-12.7%
O=C(COc1cccnc1[N+](=O)[O-])Nc1cccc2ccccc12	-3.8%	5.62µM*	.	-11.2%	-4.3%
COc1ccc(CCN2C(=O)c3ccccc3C2c2nnnn2-c2c(C)cccc2C)cc1OC (stereo unspecified)	.	0.2%	.	.	.
O=C(Nc1ccc2oc(-c3cccnc3)nc2c1)c1ccccc1F	.	0.4%	-40.8%	-4.5%	1.9%
CCOC(=O)CNC(=S)N(Cc1cccs1)C1CCCCC1	1.3%	0.1%	-1.6%	1.4%	0.2%
COc1cc(-c2nc(C(=O)NC3CCN(Cc4ccccc4)CC3)cc3c2[nH]c2ccccc23)cc(OC)c1OC	0.4%	7.4%	16.3%	-25.8%	-15.6%
Nc1ncc(-c2cccc(-c3nn4c(=O)cc(N5CCNCC5)nc4s3)c2)cn1	.	.	.	3.2%	-4.7%
COc1cccc(/C=N/Nc2snc(SC)c2C#N)c1O	5.01µM*	8.5%	6.5%	-10.7%	-3.3%
CC(=O)c1ccc(-c2cc([C@H]3[C@H]4C=CC[C@@H](C)[C@@H]4C(=O)N3Cc3ccccc3)ccc2F)cc1	-3.0%	3.4%	21.9%	20.6µM*	-12.8%
c1ccc(-c2nc(-c3ccccn3)no2)cc1	-2.5%	?	?	?	-14.7%
